Source: PubChem BioAssay AID1159580 (chemical genetic matrix, 2015)
Screen size: about 5,500 compounds; about 2,000 (36%) were called active. Another 18% or so got no clear call; they are omitted. No stated cut-off is given here; in the data, active means normalized growth mostly below about 0.91 (no sharp cut-off); inconclusive means no clear call, values can overlap the other calls; inactive means mostly above about 0.92. The list shows a part of the results.

Experiment: chemical genetic growth profiling, strain panel (AID 1159580);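 further: tested at 20 µM; growth read once vehicle control cultures reached saturation at 30 °C; 1 = growth at the plate median or of vehicle wells; lower values mean less growth of the strain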
Settings: S. cerevisiae deletion strains, growth OD
[1] = locus YAR019C, strain CDC15, hits give low values
[2] = locus YBL105C, strain PKC1, hits give low values
[3] = locus YBR135W, strain CKS1, hits give low values
[4] = locus YBR136W, strain MEC1, hits give low values
[5] = locus YBR160W, strain CDC28, hits give low values
[6] = locus YDL017W, strain CDC7, hits give low values
[7] = locus YDL028C, strain MPS1, hits give low values
[8] = locus YDL101C, strain DUN1, hits give low values
[9] = locus YDL108W, strain KIN28, hits give low values
[10] = locus YDL132W, strain cdc53, hits give low values
[11] = locus YDL214C, strain PRR2, hits give low values
[12] = locus YDR052C, strain DBF4, hits give low values
[13] = locus YDR226W, strain ADK1, hits give low values
[14] = locus YDR477W, strain SNF1, hits give low values
[15] = locus YER123W, strain YCK3, hits give low values
[16] = locus YER133W, strain GLC7, hits give low values
[17] = locus YFL009W, strain cdc4, hits give low values
[18] = locus YFL029C, strain CAK1, hits give low values
[19] = locus YFR003C, strain YPI1, hits give low values
[20] = locus YFR019W, strain FAB1, hits give low values
[21] = locus YFR028C, strain CDC14, hits give low values
[22] = locus YGR040W, strain KSS1, hits give low values
[23] = locus YGR052W, strain FMP48, hits give low values
[24] = locus YGR092W, strain DBF2, hits give low values
[25] = locus YHR030C, strain SLT2, hits give low values
[26] = locus YHR079C, strain IRE1, hits give low values
[27] = locus YHR082C, strain KSP1, hits give low values
[28] = locus YHR205W, strain SCH9, hits give low values
[29] = locus YIL147C, strain SLN1, hits give low values
[30] = locus YJL095W, strain BCK1, hits give low values
[31] = locus YJL157C, strain FAR1, hits give low values
[32] = locus YJR016C, strain ILV3, hits give low values
[33] = locus YJR066W, strain TOR1 (second series), hits give low values
[34] = locus YJR066W, strain TOR1, hits give low values
[35] = locus YKL048C, strain ELM1, hits give low values
[36] = locus YKL067W, strain YNK1, hits give low values
[37] = locus YKL101W, strain HSL1, hits give low values
[38] = locus YKL193C, strain SDS22, hits give low values
[39] = locus YKL203C, strain TOR2, hits give low values
[40] = locus YLR113W, strain HOG1, hits give low values
[41] = locus YLR133W, strain CKI1, hits give low values
[42] = locus YLR403W, strain SFP1, hits give low values
[43] = locus YML070W, strain DAK1, hits give low values
[44] = locus YMR001C, strain CDC5, hits give low values
[45] = locus YMR205C, strain PFK2 (second series), hits give low values
[46] = locus YMR277W, strain FCP1, hits give low values
[47] = locus YNL006W, strain LST8, hits give low values
[48] = locus YNL020C, strain ARK1, hits give low values
[49] = locus YNL161W, strain CBK1, hits give low values
[50] = locus YNL183C, strain NPR1, hits give low values
[51] = locus YNL207W, strain RIO2, hits give low values
[52] = locus YNL222W, strain SSU72, hits give low values
[53] = locus YNL307C, strain MCK1 (second series), hits give low values
[54] = locus YOL078W, strain AVO1, hits give low values
[55] = locus YOL136C, strain PFK27, hits give low values
[56] = locus YOR061W, strain CKA2, hits give low values
[57] = locus YOR119C, strain RIO1, hits give low values
[58] = locus YOR231W, strain MKK1, hits give low values
[59] = locus YOR329C, strain SCD5, hits give low values
[60] = locus YPL031C, strain PHO85, hits give low values
[61] = locus YPL153C, strain RAD53, hits give low values
[62] = locus YPL204W, strain HRR25, hits give low values
[63] = locus YPL209C, strain IPL1, hits give low values
[64] = locus YPL256C, strain CLN2, hits give low values
[65] = locus YPR025C, strain CCL1, hits give low values
[66] = locus YPR111W, strain DBF20, hits give low values
[67] = strain NNK1, hits give low values
[68] = strain TSCII, hits give low values
[69] = locus YDR054C, strain cdc34, hits give low values
[70] = locus YJL128C, strain PBS2, hits give low values
[71] = locus YPR106W, strain ISR1, hits give low values

Measured: normalized growth

Cc1ccc2nc3c(nc2c1)-c1ccccc1C3=O
active: [8] 0.716 | [11] 0.247 | [12] 0.861 | [14] 0.279 | [15] 0.217 | [16] 0.339 | [20] 0.281 | [22] 0.3 | [23] 0.255 | [24] 0.15 | [25] 0.208 | [26] 0.209 | [27] 0.261 | [28] 0.391 | [30] 0.227 | [31] 0.21 | [33] 0.259 | [34] 0.225 | [35] 0.309 | [36] 0.235 | [37] 0.264 | [39] 0.275 | [40] 0.288 | [41] 0.224 | [42] 0.181 | [43] 0.243 | [45] 0.261 | [48] 0.196 | [50] 0.259 | [53] 0.199 | [55] 0.226 | [56] 0.205 | [57] 0.29 | [58] 0.246 | [60] 0.278 | [61] 0.265 | [62] 0.263 | [64] 0.277 | [67] 0.8 | [68] 0.874
inactive: [1] 0.916 | [2] 0.925 | [3] 0.929 | [4] 0.93 | [5] 0.931 | [6] 0.926 | [7] 0.937 | [9] 0.938 | [10] 0.932 | [13] 0.958 | [17] 0.925 | [18] 0.9 | [19] 0.927 | [21] 0.922 | [29] 0.935 | [32] 0.935 | [38] 0.919 | [44] 0.908 | [46] 0.922 | [47] 0.929 | [49] 0.903 | [51] 0.909 | [52] 0.923 | [54] 0.903 | [59] 0.92 | [63] 0.92 | [65] 0.929 | [66] 0.886

COc1ccc(OC)c2nc3c(nc12)C(=O)c1ccccc1-3
inactive: [1] 0.97 | [2] 0.969 | [3] 0.974 | [4] 0.974 | [5] 0.974 | [6] 0.968 | [7] 0.984 | [8] 0.953 | [9] 0.972 | [10] 0.972 | [11] 0.997 | [12] 0.971 | [69] 0.957 | [13] 0.979 | [14] 0.971 | [15] 0.942 | [16] 0.988 | [17] 0.978 | [18] 0.969 | [19] 0.974 | [20] 0.974 | [21] 0.981 | [22] 0.973 | [23] 1 | [24] 0.837 | [25] 0.914 | [26] 0.863 | [27] 1.05 | [28] 0.965 | [29] 0.979 | [30] 0.91 | [70] 0.956 | [31] 0.958 | [32] 0.977 | [33] 0.947 | [34] 1 | [35] 0.953 | [36] 0.989 | [37] 0.985 | [38] 0.975 | [39] 1 | [40] 0.899 | [41] 0.967 | [42] 0.932 | [43] 0.979 | [44] 0.971 | [45] 0.996 | [46] 0.976 | [47] 0.973 | [48] 0.94 | [49] 0.958 | [50] 0.99 | [51] 0.971 | [52] 0.974 | [53] 0.945 | [54] 0.975 | [55] 0.958 | [56] 0.938 | [57] 1.05 | [58] 0.902 | [59] 0.966 | [60] 0.935 | [61] 0.929 | [62] 0.94 | [63] 0.96 | [64] 0.902 | [65] 0.979 | [71] 0.98 | [66] 0.968 | [67] 0.98 | [68] 0.968

COC(=O)[C@H](NC(=O)c1cc(-c2ccccc2)nc2ccccc12)c1ccccc1
inactive: locus YAL013W, strain DEP1, hits give low values 1.02 | locus YAL040C, strain CLN3, hits give low values 1.01 | locus YCL061C, strain MRC1 (second series), hits give low values 0.998 | locus YDR363W, strain ESC2, hits give low values 0.989 | locus YER002W, strain NOP16, hits give low values 1.01 | locus YGR078C, strain PAC10, hits give low values 0.984 | locus YJR075W, strain HOC1, hits give low values 1 | locus YNL128W, strain TEP1, hits give low values 0.996 | locus YNL153C, strain GIM3, hits give low values 1 | locus YNL175C, strain NOP13, hits give low values 1.01 | locus YNL197C, strain WHI3, hits give low values 0.989 | locus YNL224C, strain SQS1, hits give low values 1.02 | locus YNL322C, strain KRE1, hits give low values 0.999 | locus YOR083W, strain WHI5 (second series), hits give low values 1.06 | locus YPL055C, strain LGE1, hits give low values 0.99 | locus YPL241C, strain CIN2, hits give low values 0.999

NNC(=O)c1oc2nc(-c3ccccc3)cc(-c3ccccc3)c2c1N
active: [40] 0.813
inactive: [1] 0.972 | [2] 0.986 | [3] 0.984 | [4] 0.985 | [5] 0.987 | [6] 0.985 | [7] 0.983 | [8] 0.981 | [9] 0.978 | [10] 0.971 | [11] 0.921 | [12] 0.997 | [69] 0.962 | [13] 0.985 | [14] 0.934 | [15] 0.913 | [16] 0.93 | [17] 0.983 | [18] 0.965 | [19] 0.984 | [20] 0.924 | [21] 0.976 | [22] 0.93 | [23] 0.952 | [24] 0.943 | [25] 0.979 | [26] 1.01 | [27] 0.998 | [28] 0.914 | [29] 0.984 | [30] 0.891 | [70] 0.95 | [31] 0.924 | [32] 0.98 | [33] 0.887 | [34] 0.983 | [35] 0.956 | [36] 0.948 | [37] 0.937 | [38] 0.977 | [39] 0.989 | [41] 0.942 | [42] 0.924 | [43] 0.899 | [44] 0.988 | [45] 0.953 | [46] 0.983 | [47] 0.978 | [48] 0.935 | [49] 0.989 | [50] 0.946 | [51] 0.965 | [52] 0.981 | [53] 0.895 | [54] 0.954 | [55] 0.844 | [56] 0.958 | [57] 0.996 | [58] 0.884 | [59] 0.985 | [60] 0.907 | [61] 0.953 | [62] 0.907 | [63] 0.982 | [64] 0.939 | [65] 0.984 | [71] 0.977 | [66] 0.961 | [67] 0.97 | [68] 0.98
